Six substances from ChEMBL document CHEMBL1201862, “PubChem BioAssay data set” (2004) can be followed below.

The campaign covered roughly 44,000 sequences. About 3,200 (7.3%) were called active. Cut-off read from the data, not from the text of the source: active = GI50 up to about 1.1 µM and inactive = higher. The full list was thinned out, with actives kept by preference. Entries with a potency or affinity are not part of this list.

The experiment deals with DU-145.
Substance “[Bis(aminomethyl)dimethylsilane]tetrachloroplatinum(IV), CHEMBL2146190” returned a GI50 of 5020 nM. In turn, “[Bis(aminomethyl)pentamethylenesilane]tetrachloropaltinum(IV), CHEMBL2146204” had a GI50 of 344 nM. Against the preceding substance, the GI50 is about 15-fold lower. The substance “[Bis(aminomethyl)pentamethylenesilane]dichloropaltinum(II), CHEMBL2146202” registered a GI50 of 1290 nM.

As for “[Bis(aminomethyl)tetramethylenesilane]tetrachloropaltinum(IV), CHEMBL2146189”, the GI50 was determined as 2220 nM. CISPLATIN, CHEMBL11359 had a GI50 of 1990 nM. For the substance “[Bis(aminomethyl)tetramethylenesilane]dichloropaltinum(II), CHEMBL2146205”, the GI50 is 8150 nM.

By GI50 is commonly meant the concentration giving 50% growth inhibition. Read a low GI50 as greater sensitivity of the cells.
